# Measurements: paper PMC7862700, “An all-to-all approach to the identification of sequence-specific readers for epigenetic DNA modifications on cytosine”
# Assays:
# Assay in all cases: DAPPL (digital affinity profiling via proximity ligation, sequencing); 10 mM Tris-HCl pH 7.5, 50 mM NaCl, 1 mM DTT, 4% glycerol, room temperature, 30 min; GST-TFs on glutathione beads, 16-mer random dsDNA library, 0.1% formaldehyde crosslink after washing; high values mean tight binding
# Settings in all cases: protein: recombinant; tags: N-terminal GST; dsDNA, one strand shown
# ETV1 = ETV1 (Homo sapiens, UniProt P50549 1-477)
# Outline: (§1)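 Each value of binding signal is a hexamer's read frequency for a factor divided by the same hexamer's frequency in the tag-only sample. Barcoded, bead-captured GST fusions of human transcription factors made in yeast were pooled with that sample and incubated with 200 nmole of a random double-stranded 16-mer DNA library in Tris/NaCl/DTT/glycerol buffer at room temperature for 30 min. Washing, 0.1% formaldehyde crosslinking, proximity ligation, PCR and Illumina NextSeq500 sequencing followed.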
# ERF = target: T1, ERF (Homo sapiens, UniProt P50548 1-548)
# T1 sequence: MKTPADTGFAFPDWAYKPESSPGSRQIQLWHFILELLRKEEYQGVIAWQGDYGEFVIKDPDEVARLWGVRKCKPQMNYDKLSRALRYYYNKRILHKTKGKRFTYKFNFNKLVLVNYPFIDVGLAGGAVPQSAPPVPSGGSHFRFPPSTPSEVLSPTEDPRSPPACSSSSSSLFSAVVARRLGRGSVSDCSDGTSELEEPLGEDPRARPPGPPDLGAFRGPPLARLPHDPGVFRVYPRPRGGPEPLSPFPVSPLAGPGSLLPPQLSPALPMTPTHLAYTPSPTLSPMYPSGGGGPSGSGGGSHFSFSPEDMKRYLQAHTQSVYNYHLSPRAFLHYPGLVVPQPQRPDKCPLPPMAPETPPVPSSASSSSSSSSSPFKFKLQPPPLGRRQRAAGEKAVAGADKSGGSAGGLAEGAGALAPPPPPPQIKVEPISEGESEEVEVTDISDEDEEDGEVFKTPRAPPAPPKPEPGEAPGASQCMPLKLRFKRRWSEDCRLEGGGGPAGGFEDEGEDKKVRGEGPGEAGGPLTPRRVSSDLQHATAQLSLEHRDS
# Outline: as §1
# ETV3L = target: T2, ETV3L (Homo sapiens, UniProt Q6ZN32 1-361)
# T2 sequence: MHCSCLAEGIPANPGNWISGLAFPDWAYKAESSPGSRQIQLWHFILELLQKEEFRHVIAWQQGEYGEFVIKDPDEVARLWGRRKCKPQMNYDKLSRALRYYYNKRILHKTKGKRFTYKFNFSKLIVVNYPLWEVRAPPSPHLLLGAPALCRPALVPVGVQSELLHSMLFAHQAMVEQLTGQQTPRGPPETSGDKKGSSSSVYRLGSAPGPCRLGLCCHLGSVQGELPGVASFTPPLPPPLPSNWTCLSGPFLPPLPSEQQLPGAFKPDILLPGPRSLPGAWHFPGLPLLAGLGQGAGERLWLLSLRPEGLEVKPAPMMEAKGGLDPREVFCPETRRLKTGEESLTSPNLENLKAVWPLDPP
# Outline: as §1
# ETS2 = target: T3, ETS2 (Homo sapiens, UniProt P15036 1-469)
# T3 sequence: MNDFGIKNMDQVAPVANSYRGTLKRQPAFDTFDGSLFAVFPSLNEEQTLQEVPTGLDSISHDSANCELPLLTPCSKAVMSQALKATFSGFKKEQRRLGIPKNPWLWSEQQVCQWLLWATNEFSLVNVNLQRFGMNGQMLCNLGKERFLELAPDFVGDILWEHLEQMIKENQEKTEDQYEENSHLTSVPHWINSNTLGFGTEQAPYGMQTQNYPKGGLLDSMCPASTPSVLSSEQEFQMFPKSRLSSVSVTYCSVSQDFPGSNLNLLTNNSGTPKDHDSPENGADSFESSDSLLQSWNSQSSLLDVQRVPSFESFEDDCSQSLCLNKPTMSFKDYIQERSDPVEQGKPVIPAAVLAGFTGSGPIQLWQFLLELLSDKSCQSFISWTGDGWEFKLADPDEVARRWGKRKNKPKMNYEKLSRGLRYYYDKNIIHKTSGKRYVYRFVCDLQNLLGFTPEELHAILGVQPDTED
# Outline: as §1
# SPDEF = target: T4, SPDEF (Homo sapiens, UniProt O95238 1-335)
# T4 sequence: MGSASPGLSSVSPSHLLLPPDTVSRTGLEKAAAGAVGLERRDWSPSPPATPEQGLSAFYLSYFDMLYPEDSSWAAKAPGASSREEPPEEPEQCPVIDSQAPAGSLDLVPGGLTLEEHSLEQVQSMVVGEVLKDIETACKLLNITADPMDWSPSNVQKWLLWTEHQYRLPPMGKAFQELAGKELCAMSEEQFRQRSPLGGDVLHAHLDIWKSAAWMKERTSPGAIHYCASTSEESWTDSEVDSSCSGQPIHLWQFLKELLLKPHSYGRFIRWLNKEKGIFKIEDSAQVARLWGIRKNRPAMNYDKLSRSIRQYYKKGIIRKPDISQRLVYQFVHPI
# Outline: as §1
# ETV7 = target: T5, ETV7 (Homo sapiens, UniProt Q9Y603 1-341)
# T5 sequence: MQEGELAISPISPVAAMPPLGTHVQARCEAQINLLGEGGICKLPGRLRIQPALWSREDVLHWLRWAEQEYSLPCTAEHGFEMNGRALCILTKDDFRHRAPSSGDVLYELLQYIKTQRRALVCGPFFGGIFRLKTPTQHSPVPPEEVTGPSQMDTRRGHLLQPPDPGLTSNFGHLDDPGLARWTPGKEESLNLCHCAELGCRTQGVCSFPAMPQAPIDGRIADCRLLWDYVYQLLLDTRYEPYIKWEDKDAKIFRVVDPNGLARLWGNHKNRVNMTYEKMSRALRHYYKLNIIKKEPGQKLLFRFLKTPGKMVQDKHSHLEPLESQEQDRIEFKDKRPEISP
# Outline: as §1
# ELF5 = target: T6, ELF5 (Homo sapiens, UniProt Q9UKW6-2 1-255)
# T6 sequence: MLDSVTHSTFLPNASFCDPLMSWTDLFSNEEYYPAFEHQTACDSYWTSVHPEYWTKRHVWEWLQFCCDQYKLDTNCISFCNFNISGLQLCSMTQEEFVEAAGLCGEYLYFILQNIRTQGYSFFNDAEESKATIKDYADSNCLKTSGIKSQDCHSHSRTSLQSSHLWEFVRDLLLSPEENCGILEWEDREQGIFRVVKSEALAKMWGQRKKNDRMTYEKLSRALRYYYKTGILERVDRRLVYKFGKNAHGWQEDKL
# Outline: as §1
# ETV3 = target: T7, ETV3 (Homo sapiens, UniProt P41162-2 1-143)
# T7 sequence: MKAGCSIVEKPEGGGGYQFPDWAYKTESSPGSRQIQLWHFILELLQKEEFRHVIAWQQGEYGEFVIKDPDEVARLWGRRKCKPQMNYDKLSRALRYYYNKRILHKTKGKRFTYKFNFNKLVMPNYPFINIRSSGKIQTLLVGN
# Outline: as §1
# ETV6 = ETV6 (Homo sapiens, UniProt P41212 1-452)
# Outline: as §1
# Chain of ETV1 (P50549 whole entry, the tested form may be a part): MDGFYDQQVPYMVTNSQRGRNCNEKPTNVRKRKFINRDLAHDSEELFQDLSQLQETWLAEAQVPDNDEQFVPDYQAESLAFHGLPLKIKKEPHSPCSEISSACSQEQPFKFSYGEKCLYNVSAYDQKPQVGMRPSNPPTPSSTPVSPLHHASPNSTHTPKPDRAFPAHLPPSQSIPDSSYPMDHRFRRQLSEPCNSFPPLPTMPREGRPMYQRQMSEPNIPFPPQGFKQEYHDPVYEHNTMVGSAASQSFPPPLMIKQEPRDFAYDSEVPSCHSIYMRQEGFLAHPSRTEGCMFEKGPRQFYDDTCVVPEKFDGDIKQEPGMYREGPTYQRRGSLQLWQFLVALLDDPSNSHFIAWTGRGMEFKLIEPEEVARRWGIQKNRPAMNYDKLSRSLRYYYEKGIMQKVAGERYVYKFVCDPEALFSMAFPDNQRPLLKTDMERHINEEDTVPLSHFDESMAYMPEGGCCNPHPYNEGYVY
# Chain of ETV6 (P41212 whole entry): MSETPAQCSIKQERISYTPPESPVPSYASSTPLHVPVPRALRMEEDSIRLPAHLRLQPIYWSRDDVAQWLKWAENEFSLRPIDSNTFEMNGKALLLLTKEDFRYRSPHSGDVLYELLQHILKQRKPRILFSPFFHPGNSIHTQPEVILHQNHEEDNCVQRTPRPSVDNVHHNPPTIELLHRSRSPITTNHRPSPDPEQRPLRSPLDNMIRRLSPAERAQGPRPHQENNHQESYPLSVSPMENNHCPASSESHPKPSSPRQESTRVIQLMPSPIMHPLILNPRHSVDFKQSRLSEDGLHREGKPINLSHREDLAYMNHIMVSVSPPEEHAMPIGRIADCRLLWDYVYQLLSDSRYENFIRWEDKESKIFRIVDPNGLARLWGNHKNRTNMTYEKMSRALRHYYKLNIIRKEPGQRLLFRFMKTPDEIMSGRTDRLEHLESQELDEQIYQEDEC
sequence,measurement,setting,value
GCTCCG,binding signal,ETV1,"1.27 fold enrichment (6-mer frequency, TF over GST control)"
same,binding signal,ERF,"1.26 fold enrichment (6-mer frequency, TF over GST control)"
same,binding signal,ETV3L,"1.33 fold enrichment (6-mer frequency, TF over GST control)"
same,binding signal,ETS2,"1.33 fold enrichment (6-mer frequency, TF over GST control)"
same,binding signal,SPDEF,"1.34 fold enrichment (6-mer frequency, TF over GST control)"
same,binding signal,ETV7,"1.27 fold enrichment (6-mer frequency, TF over GST control)"
same,binding signal,ELF5,"1.25 fold enrichment (6-mer frequency, TF over GST control)"
same,binding signal,ETV3,"1.2 fold enrichment (6-mer frequency, TF over GST control)"
same,binding signal,ETV6,"1.19 fold enrichment (6-mer frequency, TF over GST control)"
